Shown are actives, neighbours in structure and some others; about 19% of the full set was active somewhere.
TDP1 cell noCPT = qHTS for Inhibitors of human tyrosyl-DNA phosphodiesterase 1 (TDP1): qHTS in cells in absence of CPT. DT40 Tdp1-/- hTDP1 cells, no CPT, ATP luminescence, 48 h. Potency, µM (titrated, usually from 46.2 µM), for inactives: top-dose activity change, negative = growth inhibition, actives largely listed as inhibitors. 420,000 tested, 15% active; further: potency means the concentration at half of the fitted maximal effect; nearly all actives have a fitted effect of over 55% in size
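Readout: luminescence from CellTiter-Glo after 30 min in the dark at RT. Cells: DT40 Tdp1-/- with stable hTDP1, 400/well. Exposure: compounds alone, ≥48 hr, 37 °C.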
HT1080 IDH1KD tx = kills HT-1080 cells with IDH1 knockdown; 360,000 tested, 2% active; HT-1080 IDH1 knockdown viability, ATP luminescence, 48 h; Potency, µM (doses to about 46.1 µM), for the others: top-dose activity, negative = toxicity, most hits filed as cytotoxic; AID 686971;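 further: potency means the concentration at half of the fitted maximal effect; 0% = DMSO wells and -100% = cell-free medium wells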
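In this qHTS, HT-1080 cells depleted of IDH1 are exposed for 48 h at 37 °C to compound titrations. Toxicity is scored from CellTiter-Glo luminescence, with DMSO as full viability and medium alone as none.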
IL1B secr inh = inhibitors of inflammasome signaling (IL-1 beta secretion); activity change, % at 57.5 µM; THP-1 LPS/ATP IL-1B secretion, AlphaLISA, 16 h; active compounds read low; 360,000 tested, 4.7% active; in the data active means activity change below about -50%; inconclusive means mostly about -30% to -49%
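Secreted IL-1B measured by AlphaLISA bead assay after 16 h compound exposure of THP-1 cells; compounds (final up to 57.5 uM) added 1 h before LPS (250 ng/mL) and ATP (1.25 mM) stimulation; lower signal means less secretion.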
HT1080-NT tox = kills 2HG-producing HT-1080-NT fibrosarcoma cells; HT-1080-NT fibrosarcoma viability, CellTiter-Glo ATP luminescence, 48 h; Potency, µM (titrated, usually from 46.1 µM), without a hit: at the highest dose activity, negative = less viability, hits mostly cytotoxic; 360,000 tested, 1.6% active; AID 686970;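 further: NT is the 2HG producing partner of a matched IDH1 knockdown line; potency means the concentration at half of the fitted maximal effect; 0% = DMSO-treated cells and -100% = media-only wells without cells; nearly all actives have a fitted effect of over 55% in size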
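HT-1080-NT fibrosarcoma cells (2HG-overproducing), 750 cells/well in RPMI with 5% FBS, dosed after 2 h and incubated 48 h at 37C. CellTiter-Glo luminescence normalized to DMSO and no-cell wells; concentration-response curves fitted and classed.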
TDP1 cell CPT = DT40-hTDP1 cell growth loss with CPT; Potency, µM (series often up to 46.2 µM), for the others: top-dose activity change, negative = growth inhibition, actives largely listed as inhibitors; 420,000 tested, 12% active; AID 686979; chicken DT40 Tdp1-/-;hTDP1 cells + 20 nM CPT, ATP luminescence, 48 h; further: potency means the concentration at half of the fitted maximal effect; nearly all actives have a fitted effect of over 55% in size
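Chicken DT40 Tdp1-/- cells complemented with human TDP1, 400 cells/well, exposed to compounds plus 20 nM camptothecin for at least 48 h at 37 C; viability read as ATP content by CellTiter-Glo luminescence.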
ELG1 DNA repair = ELG1-dependent DNA repair inhibition. AID 504467. 330,000 tested, 2.3% active. HEK293T ELG1-luciferase reporter, luminescence, 16 h; DNA damage induced by 5-fluorouridine. Potency, µM (top dose mostly 46.1 µM), inactives show at the highest dose activity change, negative = inhibition, usual class: inhibitors; further: potency means the concentration at half of the fitted maximal effect; nearly all actives have a fitted effect of over 55% in size
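Overnight (16 hr) co-exposure of 2,000 cells/well to 5-fluorouridine and compound at 37 °C preceded detection. Luciferase was quantified via ONE-Glo luminescence; loss of signal denotes inhibition.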
An asterisk follows results filed as active; ? = inconclusive; / = not tested or not shown; [ ] = remark or other dose. Unless noted, the call rests on the fitted dose curve; in most records, active means well fitted curve in the direction sought with a large enough effect; inconclusive means small, poorly fitted or top-dose-only effect, or another doubt; inactive means no such curve, though single readings can be large; an effect the other way counts as inactive or inconclusive. Unless noted, on the % scale 0 is the no-effect control and ±100 the full control effect.

SMILES	TDP1 cell noCPT	HT1080 IDH1KD tx	IL1B secr inh	HT1080-NT tox	TDP1 cell CPT	ELG1 DNA repair
CCCn1c(C(O)c2cc(OC)c(OC)c(OC)c2)nc2ccccc21 (stereo not given)	21µM*	1%	45	0%	?	2%
COc1cc2nc(N3CCCCC3)nc(NC3CCN(Cc4ccccc4)CC3)c2cc1OC	3.2µM*	10µM*	/	14µM*	5µM*	/
CN(C)c1ccc(C=NN2C(=O)CSC2=S)c(Cl)c1	-24%	6%	-11	2%	?	/
CC(C)C[C@H](NC(=O)[C@H](Cc1ccccc1)NC(=O)c1cnccn1)B(O)O	0.0075µM*	/	/	/	0.0042µM*	/
Cc1ccc(/C=C2\SC(=S)N(C3CCS(=O)(=O)C3)C2=O)cc1 (stereo not given)	15µM*	6%	-24	-3%	?	-4%
Cc1ccc(NC(=O)/C(C#N)=C/c2ccccc2C(F)(F)F)cc1	-4%	6%	-24	21%	-2%	1%
O=[N+]([O-])c1ccc(CN2CCN(c3ccc(Cl)cc3)CC2)o1	-13%	10%	-7	2%	-25%	-2%
COc1cc(C2NC(=O)NC(C)=C2C(C)=O)ccc1O (stereo not given)	1%	10%	31	14%	11%	1%
Cc1ccc(OCC(=O)Nc2ccc3c(c2)nc(CCN2CCCC2)n3C)cc1	?	-10%	-14	-7%	-85%	/
C=CCn1c(O)c(C2=c3ccccc3=NC2=O)c2ccccc21	4.1µM*	21µM*	0	23µM*	?	-14%
O=C(Nc1cccc(F)c1)N1CCN(C/C=C/c2ccccc2)CC1	-14%	-5%	-4	-11%	-7%	?
CC(=O)NC(c1cccc(F)c1)c1nc(-c2cnn(C)c2)cs1 (stereo not given)	23µM*	19%	42	?	?	/
COC(=O)CCC(=O)c1oc2ccc(Cl)cc2c1NC(=O)CCCN1C(=O)c2ccccc2C1=O	-9%	1%	22	-3%	-8%	4.6µM*
Cc1ccc(CN2CCC[C@]3(N[C@H](c4ccc(C(F)(F)F)cc4)[C@@H]4C(=O)N(C)C(=O)[C@@H]43)C2=O)cc1	?	-3%	5	-1%	?	/
O=C(Nc1nc2c(s1)CN(Cc1ccccc1)CC2)c1c(F)cccc1F	?	6%	?	-9%	-29%	?
Nc1c(Cl)ncnc1N/N=C/c1ccccn1	0.021µM*	?	-83*	?	0.018µM*	?
O=C(CCCN1C(=O)c2ccccc2C1=O)NCCc1ccc(OC(F)F)cc1	-20%	?	22	20%	18%	7%
O=C(CSc1nnc(CNc2ccc(F)cc2)n1CC1CCCO1)Nc1ccccc1 (stereo not given)	?	-3%	-12	0%	21µM*	-13%
CCCN(CC(=O)Nc1ccccc1C)C(=O)C1CCN(S(=O)(=O)c2cccc(C(F)(F)F)c2)CC1	-19%	0%	6	-9%	-15%	14%
CCOC(=O)C1=C(CN2CCN(c3cc(C)ccc3C)CC2)NC(=O)NC1c1ccc(Cl)cc1 (stereo not given)	16µM*	/	/	/	?	/
O=C(c1cccs1)N(Cc1cccnc1)c1nc2c(Cl)cccc2s1	?	/	/	/	-21%	/
COc1cccc(NC(=O)c2oc3ccc(S(=O)(=O)N4CCCCCC4)cc3c2C)c1	18µM*	/	/	/	18µM*	/
Cc1cc(C(=O)Nc2ccccc2-c2nc(CNC(=O)C3(C)CCCCC3)c(C)o2)c(C)o1	2%	/	/	/	-10%[9.04 µM]	/
COC(=O)[C@]12CCCCC=C1N(Cc1cccc3ccccc13)C(=O)[C@H](CC(=O)NCCCCc1ccccc1)C2	16µM*	-29%	-64*	?	?	/
Cc1ccc(C2c3c(-c4ccccc4O)n[nH]c3C(=O)N2CCCO)cc1 (stereo not given)	29µM*	/	/	/	18µM*	/
SMILES	TDP1 cell noCPT	HT1080 IDH1KD tx	IL1B secr inh	HT1080-NT tox	TDP1 cell CPT	ELG1 DNA repair
CSCCC(NC=O)C(=O)NC(C)C(=O)O (stereo not given)	0.65µM*	7%	-22	-1%	2.9µM*	/
CCCn1c(N)c(N2CCCCC2)c(=O)n(CC(=O)Nc2ccccc2C(F)(F)F)c1=O	-29%	-14%	16	-5%	-22%	1%
O=C(/C=C/c1ccccc1)c1c[nH]c2ccccc12	-1%	0%	?	-1%	-20%	?
CCCCn1c(CN2CCN(C(=O)OCC)CC2)nc2c1c(=O)[nH]c(=O)n2C	-6%	6%	15	2%	-6%	-15%
C[N+]1(CC2COC(c3ccccc3)(C3CCCCC3)O2)CCCCC1 (stereo not given)	6µM*	/	/	/	-94%	/
C#CCSc1nc2ccccc2c(=O)n1CC=C	-28%	/	/	/	8%	/
CC(C)(C)c1ccc(OCC(O)CNC(=O)c2ccccc2C(=O)O)cc1 (stereo not given)	?	2%	24	-16%	-25%	/
O=C(NCc1ccc(OC(F)(F)F)cc1)c1cccc2c1C(=O)c1ccc(N3CCCC3)cc1S2(=O)=O	18µM*	-1%	20	?	-25%	1%
Clc1nc(NC2CCCCC2)c2cn[nH]c2n1	-17%	?	49	?	-22%	/
CCn1c2ccccc2c2nc3cc(C(=O)O)ccc3nc21	-26%	?	-56*	?	12%	?
O=C(Cc1ccc(F)cc1)Nc1cccc(-c2cn3c(n2)SCC3)c1	?	-11%	?	-12%	?	16µM*
COc1ccc(-c2cn(Cc3ccc([N+](=O)[O-])cc3)nn2)cc1	?	-3%	29	0%	?	-1%
CC1=NOC(=O)/C1=C\c1ccc(-c2ccc(Br)cc2)o1	12µM*	?	-99*	?	13µM*	-3%
Cc1oc(-c2ccc(Cl)cc2)nc1CS(=O)CC(=O)N1CCN(c2cccc(C(F)(F)F)c2)CC1 (stereo not given)	21µM*	/	/	/	15µM*	/
Cc1ccc2cc(C=O)c(N3CCOCC3)nc2c1C	18µM*	?	?	-30%	?	7%
CCCS(=O)(=O)c1nc(S(=O)(=O)c2ccc(C)cc2)c(N2CCN(CC)CC2)s1	-9%	-3%	?	10%	?	-4%
